NS1 inh: qHTS Assay for Inhibitors of Influenza NS1 Protein Function | 270,000 compounds, 0.4% hits | Potency, µM (doses to about 46.1 µM); calls by dose curve; note: actives are rising curves; nearly all actives have a fitted effect of over 50% in size
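S. cerevisiae expressing influenza A NS1, grown in glucose, washed, then diluted 1:100 into pH 6.0 -URA galactose medium with 23 nl compound. Growth recovery read as OD600; NS1-free strain serves as control.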
LmPK inh: qHTS Assay for Inhibitors of Leishmania Mexicana Pyruvate Kinase (LmPK); Q27686; purified LmPK, Kinase-Glo ATP luminescence, 1 h; 290,000 compounds, 0.37% hits; Potency, µM (highest dose often 57.5 µM), usual class: inhibitors
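Kinase-Glo luminescence read after 1 h RT reaction of 0.1 nM LmPK with 0.5 mM PEP and 0.1 mM ADP. Activity scaled between uninhibited and enzyme-free controls.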
RE007 growth inh: qHTS Assay for Inhibitors of the HIV-1 protein Vpr | Potency, µM (titrated, usually from 92.2 µM), hits mostly inhibitors | 360,000 compounds, 0.21% hits | S. pombe RE007 Vpr strain, BacTiter-Glo ATP luminescence, 24 h; active = well fitted falling curve with a large enough effect; inconclusive = small, poorly fitted or top-dose-only effect; inactive = no such curve, though single readings can be large or run the other way; note: nearly all actives have a fitted effect of over 50% in size
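Fission yeast RE007 carrying one integrated HIV-1 vpr copy, seeded at OD 0.01 in PMG+AL medium with 23 nL pinned compound. Grown 24 h at 30 degrees; viability read by BacTiter-Glo luminescence after 5 min.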
TbPYK inhibitor: qHTS of Trypanosoma Brucei Inhibitors; pyruvate kinase (Trypanosoma brucei), Q57TT1; TbPYK enzyme, Kinase-Glo Plus ATP luminescence, 45 min; Potency, µM (highest dose often 76.8 µM), most hits filed as inhibitors; 410,000 compounds, 0.12% hits; AID 624173, 2012; note: nearly all actives have a fitted effect of over 50% in size
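Assay buffer: 50 mM TEA pH 7.2, 100 mM KCl, 10 mM MgCl2, 0.05% BSA, 0.01% Tween-20. Pyruvate kinase from T. brucei plus substrate met compound, then ADP (130 uM final). Luminescence was read post 45 min RT.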
FBPA Giardia inh: qHTS Assay for Inhibitors of Fructose-1,6-bisphosphate Aldolase from Giardia Lamblia; A8B2U2; purified Giardia FBPA; Potency, µM (series often up to 59.6 µM), most hits filed as inhibitors; 290,000 compounds, 0.71% hits; AID 2451, 2010; note: nearly all actives have a fitted effect of over 55% in size
Target sequence (A8B2U2 whole entry, looked up): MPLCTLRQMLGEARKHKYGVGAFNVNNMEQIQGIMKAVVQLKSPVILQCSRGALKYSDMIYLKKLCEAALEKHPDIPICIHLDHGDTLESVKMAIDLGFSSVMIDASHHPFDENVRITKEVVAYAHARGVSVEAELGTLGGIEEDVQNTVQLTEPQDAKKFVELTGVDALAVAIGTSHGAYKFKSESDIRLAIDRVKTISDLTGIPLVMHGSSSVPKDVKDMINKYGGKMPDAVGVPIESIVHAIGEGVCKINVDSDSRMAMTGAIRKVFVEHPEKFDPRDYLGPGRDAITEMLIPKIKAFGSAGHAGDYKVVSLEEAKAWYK
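Giardia FBPA (40 nM reagent) was preincubated 10 min at RT with compound (up to 57.5 uM final), then substrate plus GAPDH/TPI/NAD/arsenate coupling system with diaphorase/resazurin was added; resorufin fluorescence (525/598 nm) was read after 20 min.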
Sm TGR inh: qHTS Assay for the Inhibitors of Schistosoma Mansoni Peroxiredoxins; purified TGR, DTNB reduction, TNB absorbance 405 nm; 360,000 compounds, 3% hits; Potency, µM (titrated, usually from 114 µM), most hits filed as inhibitors; note: nearly all actives have a fitted effect of over 60% in size
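TGR 20 nM + NADPH 100 uM (dispensed conc.), cpd preinc 15 min RT; start with NADPH (500 uM addition) then DTNB (15 mM addition). Kinetic TNB absorbance, 405 nm filter. Four-parameter Hill fit across titration.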
LmPK confirm: Confirmation Assay for Inhibitors of Leishmania Mexicana Pyruvate Kinase (LmPK); shares compounds with LmPK inh; purified LmPK, Kinase-Glo ATP luminescence, 1 h; Potency, µM (titrated, usually from 57.5 µM), most hits filed as inhibitors; 150 compounds, 40% hits; AID 2559, 2010;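 active = compounds giving a full or partial concentration-response curve, as inhibitors or activators; inconclusive = weak, top-dose-only or unclear curve responses; inactive = no response at any tested dose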
Large screens that a line does not name were inactive (follow-up assays come after a bar, where shown); ! = not confirmed by another sample. Rows were chosen to be rich in hits. Some 3.5% of all compounds tested hit in one or more screens of this group. Unless noted, calls come from the whole dose curve; as a rule, active = well fitted curve in the direction sought with a large enough effect; inconclusive = small, poorly fitted or top-dose-only effect, or another doubt; inactive = no such curve, though single readings can be large; an effect the other way counts as inactive or inconclusive.

N=C1SCC(=O)N1c1ncc(Cc2ccc(F)cc2)s1	RE007 growth inh 28.2µM
CCC(O)c1nc2ccccc2n1Cc1cccc(Cl)c1 (stereo not drawn)	none (no result: NS1 inh, LmPK inh, RE007 growth inh, FBPA Giardia inh)
C=C1c2cccc(O)c2C(O)=C2C(=O)[C@@]3(O)C(O)=C(C(N)=O)C(=O)[C@@H](N(C)C)[C@@H]3[C@@H](O)[C@H]12	FBPA Giardia inh inconclusive (no result: NS1 inh, LmPK inh, RE007 growth inh, Sm TGR inh)
Cn1cc(Cl)c(C(=O)Nc2nc3ccccc3s2)n1	LmPK inh 7.94µM | LmPK confirm inconclusive
COc1ccccc1Nc1nc(N)nc(CN2CCCCCC2)n1	Sm TGR inh 31.6µM
O=C1CC(SCCc2nc3ccccc3[nH]2)C(=O)N1c1ccc(Cl)cc1 (stereo not drawn)	RE007 growth inh inconclusive, Sm TGR inh inconclusive
CC1=CC(=O)C=CC1=Nc1ccc(N(C)C)cc1	TbPYK inhibitor 35.5µM (no result: NS1 inh, LmPK inh, FBPA Giardia inh, Sm TGR inh)
Fc1ccc(-c2nc3nc4ccccc4nc3n2Cc2ccco2)cc1	Sm TGR inh 20µM
Cc1ccc(N2C(=O)C(CC(=O)Nc3ccc(F)cc3)N(CCC3=CCCCC3)C2=O)cc1 (stereo not drawn)	none (no result: NS1 inh, LmPK inh, RE007 growth inh, FBPA Giardia inh)
COc1ccccc1NC(=O)c1ccc(-n2cccn2)c([N+](=O)[O-])c1	Sm TGR inh 25.1µM
Cc1ccc(Nc2c(-c3ccc(C)o3)nc3ncccn23)cc1	Sm TGR inh 20µM
OC[C@@H]1OC(O)[C@@H](O)[C@H](O)[C@@H]1O (stereo partly drawn)	none (no result: NS1 inh, LmPK inh, RE007 growth inh, TbPYK inhibitor, Sm TGR inh)
C/C(=N\Nc1ccc(Cl)c(C(=O)O)c1)c1ccc(Br)s1	Sm TGR inh 50µM
Brc1ccc(-c2nc3ncccn3c2NC2CCCCC2)o1	Sm TGR inh 35.5µM
COc1cccc(C(=O)N2c3nc(-c4ccco4)nn3C3(CCCCC3)[C@@H]3CCCC[C@@H]32)c1	Sm TGR inh 7.94µM (no result: NS1 inh, LmPK inh, RE007 growth inh, FBPA Giardia inh)
O=C(CN1C(=O)CN=C(c2ccccc2)c2ccccc21)NCc1ccco1	Sm TGR inh 40µM
CC1(C)CC(=O)C(N=Nc2cccc([N+](=O)[O-])c2)=C(O)C1	Sm TGR inh inconclusive
Cc1ccc(-c2nc3ncccn3c2Nc2ccccc2C)o1	Sm TGR inh 39.8µM (no result: NS1 inh)
Cc1cccc(CSc2ccc(-c3ccco3)nn2)c1	Sm TGR inh inconclusive
C#CCOCCOCCOCCNc1nc(N2CCN(C(=O)CCCCCCCCCCNC(=O)[C@H](CCCCN)n3cc(C)nn3)CC2)nc(N2CCN(C(=O)CCCCCCCCCCNC(=O)[C@@H]([C@H](C)CC)n3cc(CCCCCN)nn3)CC2)n1	Sm TGR inh 25µM (no result: NS1 inh, LmPK inh, RE007 growth inh, TbPYK inhibitor, FBPA Giardia inh)
COc1cc(-n2c(N)c(C(=O)NCc3ccco3)c3nc4ccccc4nc32)cc(OC)c1OC	Sm TGR inh 25.1µM
CC1[C@H]2Cc3ccc(O)cc3[C@]1(C)CCN2C (stereo partly drawn)	none (no result: NS1 inh, LmPK inh, FBPA Giardia inh, Sm TGR inh)
Cc1cccc(-n2ccnc2SCC(=O)Nc2ccccc2C(F)(F)F)c1	none (no result: NS1 inh, LmPK inh, RE007 growth inh, FBPA Giardia inh)
CCCOc1ccc(N2C(=O)CC(SCCc3nc4ccccc4[nH]3)C2=O)cc1 (stereo not drawn)	none
COc1ccc2c(c1)O/C(=C\c1ccco1)C2=O	FBPA Giardia inh inconclusive, Sm TGR inh 7.9µM
CC(=O)c1cccc(Nc2ncnc3c2cnn3C)c1	none (no result: NS1 inh, LmPK inh, RE007 growth inh, FBPA Giardia inh)
CC(=O)c1ccc(NC(=O)C(Cc2ccccc2)NS(=O)(=O)c2ccc3c(c2)CCC(=O)N3)cc1 (stereo not drawn)	none (no result: NS1 inh, LmPK inh, RE007 growth inh, FBPA Giardia inh)
CC(=O)c1ccc(-c2ccc(C(=O)NC3CCCCCC3)o2)cc1	Sm TGR inh 22.4µM (no result: NS1 inh)
Clc1ccc(CSc2ccc(-c3ccco3)nn2)cc1	Sm TGR inh 28µM (no result: NS1 inh)
O=C1CC(N2CCC(c3nc4ccccc4o3)CC2)C(=O)N1c1ccc(F)cc1 (stereo not drawn)	RE007 growth inh inconclusive
CCC(Cc1ccccc1)NC(=O)/C=C/c1ccco1 (stereo not drawn)	TbPYK inhibitor inconclusive, Sm TGR inh 10µM
CCOc1ccc(NC(=O)c2oc3ccccc3c2NC(=O)Cc2cccs2)cc1	none (no result: NS1 inh, LmPK inh, RE007 growth inh, FBPA Giardia inh)
Cc1c(C(=O)NC(=S)Nc2ccc(NC(=O)c3cccs3)cc2)oc2ccccc12	LmPK inh 7.08µM, Sm TGR inh 0.631µM | LmPK confirm inactive

Bioassay records from PubChem BioAssay.
